Data: ChEMBL document CHEMBL3988442, “University of Dundee, Small-Polar-MMV Screening Library” (2021)
Screen size: about 48,000 compounds; about 13,000 (27%) showed an effect of 50% or more. The list shows a part of the results.

tested on: Wolbachia pipientis; experiment: Anti-Wolbachia Cell-Based Screen; type: functional; parameters: scale not given: in the data most compounds retested in dose-response had high values; conditions: 5 µM

Row | Structure (SMILES) | Percent Effect [%]
1 | CC(C)N1CCC(c2ccnc3c(C(=O)N4CCOCC4)ncn23)CC1 | -16.45
2 | CC(=O)N1CCN(C(=O)Cc2cnc(-c3c(Cl)cccc3Cl)s2)CC1 | 110.1
3 | COc1ccc(-c2cc(N)on2)cc1OC | 106.7
4 | Cc1cc(C)c2cc(CNCc3cccnc3)c3nn(C)c(=O)n3c2c1 | 113.3
5 | Cc1nc(N2CCC3(CCOC3)C2)c2cc[nH]c2n1 (centres undefined) | 96.01
6 | Cc1ncc(-c2ccccn2)c(CCNC(=O)C2CCCC2)n1 | 121.3
7 | CC(C)N1[C@H](CN2CCCC2)C[C@@H]2CN(Cc3ccoc3)CC[C@@H]21.O=C(O)C(F)(F)F.O=C(O)C(F)(F)F.O=C(O)C(F)(F)F | -12.2
8 | Cc1cc(C(=O)NCC(c2ccccc2Cl)N2CCOCC2)on1 (centres undefined) | -6.198
9 | COc1ccc(-c2noc(CCC(=O)N3CCOCC3(C)C)n2)cc1 | 3.097
10 | CCCC(=O)NC1CCCN(c2nc3ccccc3cc2CO)C1 (centres undefined) | 0.5391
11 | Cc1nnc(N2CCOC(Cn3cccn3)C2)c(C#N)c1C (centres undefined) | -2.698
12 | CC(C)n1cc(C(=O)NCCCc2csc(N)n2)cn1 | -8.171
13 | CCc1ccc(-c2nn3c(nc2=O)-c2ccccc2NC3C(=O)O)cc1 (centres undefined) | -8.075
14 | COc1ccc([C@@H]2CN(c3cc(C(=O)O)ccn3)C[C@H]2N(C)C)cc1 | -11.81
15 | CCCN1CCCn2nc(CNS(=O)(=O)c3ccc(C)cc3)cc2C1 | -4.266
16 | CCOCc1ccccc1NC(=O)NCC(c1cnn(C)c1)N(C)C (centres undefined) | -8.458
17 | Cc1cc(N2CCN(Cc3ccc(C)o3)CC2)cc(C)n1 | 4.051
18 | COc1ccc(CC(=O)N2CCCC(Cn3cc(CN)nn3)C2)cc1 (centres undefined) | -29.22
19 | O=C(CC1CC1)N1CCC2(CC1)C(=O)NCCN2Cc1ccccc1 | -11.42
20 | CC(=O)N1CCN(C(=O)C(C)n2cncn2)CC1 (centres undefined) | 5.614
21 | O=C1CSCN1Cc1nc(-c2ccc(N3CCCCC3)cc2)no1 | -5.803
22 | COc1ccc2c(c1)CC(NCCCn1cc(C)cn1)CC2 (centres undefined) | 28.69
23 | O=C(NCC(=O)N1CCCc2ccccc21)c1c(O)cc(F)cc1F | 103.6
24 | CCOCCN1CCN(CC(=O)NC2(C#N)CCCC2)CC1CC (centres undefined) | -13.43
25 | O=C(O)C(F)(F)F.O=C(O)C(F)(F)F.c1cncc(C2COC3(CCN(CC4CC4)CC3)C2)c1 (centres undefined) | 1.552

Row | Structure (SMILES) | Percent Effect [%]
26 | CCc1nc(C2CCCN(C(=O)c3cccc4c3ccn4C)C2)no1 (centres undefined) | -5.539
27 | Cc1nc(C)c(CN2CCOC[C@H](Oc3ccccc3)C2)s1 | -8.964
28 | Oc1nc(N2CCCC2)nc2c1CCN(Cc1cccnc1)CC2 | 121.5
29 | CC(=O)c1cccc(NC(=O)Cn2cnc(-c3cccs3)cc2=O)c1 | 8.004
30 | Cc1ccc2cc(C3(O)CCN(C(=O)[C@@H]4CCCCN4)CC3)ccc2n1 | -9.232
31 | COc1c(C2CCCN2CC(=O)Nc2cc(C)no2)c(C)nn1C (centres undefined) | -8.496
32 | OCCOc1ccc(NCc2cccc3cn[nH]c23)cn1 | 11.64
33 | Cc1ncc(C(=O)N2CCCC(Cc3nccs3)C2)cn1 (centres undefined) | 96.26
34 | CC(=O)N1CCCC(C(=O)NCc2noc(Cc3ccccc3)n2)C1 (centres undefined) | 10.7
35 | COc1ncc(C2(O)CCN(Cc3cc(F)cc(F)c3)CC2)c(OC)n1 | 125.6
36 | Cc1cccc2c1nc(CCO)n2-c1ccc(C(=O)N2CCCC2)o1 | 4.629
37 | Cc1nccn1C1CCCN(C(=O)c2cc3ccccc3[nH]2)C1 (centres undefined) | -11.12
38 | CCn1ccc2ccnc(CC3CN(C(=O)c4cnco4)C3)c21 | 144.4
39 | CC(=O)c1ccc(N2CCCC(CO)(CCOc3ccccc3)C2)nc1 (centres undefined) | 5.356
40 | COc1cccc(CC(=O)N2CC[C@H]3[C@@H]2CCC(=O)N3C)c1 | -18.88
41 | Cc1nc2cc(=O)[nH]n2c(C)c1CC(=O)NC(C)C | 6.511
42 | CCOCC(=O)N1CCC(c2nc(-c3cccnn3)no2)CC1 | -10.28
43 | Cc1ccc(C2(CN3CCN(Cc4cn(C)nc4C)CC3)CC2)cc1.Cl | 115.4
44 | CC(=O)N1CC[C@H](c2nnc(Cc3c[nH]c4ccccc34)o2)C1 | -6.086
45 | CCC(=O)N1CCCC(C(=O)N2CCN(c3cnn(C)c(=O)c3)CC2)C1 (centres undefined) | 6.032
46 | CCc1nc(CN(C)CC2CCN(CCO)CC2)no1 | -13.45
47 | COc1ccccc1-n1nc(CC(C)C)nc1Cc1nnc(N)s1 | 123.6
48 | COC(=O)C(c1cc(F)ccc1F)N(C)C(=O)c1csnn1 (centres undefined) | 3.05
49 | CC(NCC1CCN(CCO)CC1)c1cccnc1 (centres undefined) | -1.701
50 | CN(Cc1ccsc1)Cc1ccc(C2CCCCO2)o1 (centres undefined) | 10.63

Row | Structure (SMILES) | Percent Effect [%]
51 | N#Cc1cccc(C(=O)Nc2ccc([C@@H](O)[C@H]3COCC(=O)N3)cc2)c1 | -8.801
52 | CCN(CC)S(=O)(=O)N1C[C@@H](c2ccccc2)[C@H]2[C@H]1CCCCCN2C | 163.4
53 | O=C(CCN1CCCC1=O)NCc1cccnc1Oc1ccccc1 | -4.21
54 | CCc1nc(CN(C)C(=O)NCc2cccc(NC(C)=O)c2)cs1 | -8.024
55 | CCOC(=O)CCNC(=O)N1CCCC(CNC(=O)c2ccco2)C1 (centres undefined) | 4.582
56 | CC(=O)N(C)C1CCN(C(=O)NCC(C)Cc2cccs2)CC1 (centres undefined) | 8.983
57 | CC(=O)N1CC[C@H]2[C@H](C[C@@H](CN3CCCC3)N2c2nccs2)C1.O=C(O)C(F)(F)F.O=C(O)C(F)(F)F | 95.98
58 | O=C(O)[C@@H]1CN(C2CCCC2)C[C@H]1C1CC1 | -8.244
59 | O=C1[C@@H]2C[C@H](O)CCN2C(=O)CN1CCSc1ccccn1 | 99.26
60 | O=C(NCCNC(=O)C1CCN(c2ncccn2)CC1)c1ccoc1 | -1.676
61 | COc1cccc2c1OCC(CNc1ccc(C)nn1)C2 (centres undefined) | -0.7094
62 | CCCS(=O)(=O)N1CC(=O)N(Cc2ccccc2OC)CC(O)C1 (centres undefined) | 89.31
63 | COCCNC(=O)CN(C)Cc1ccc(F)cc1Cl | 14.02
64 | Cc1cc(C2CCCN2Cc2ccc(S(=O)(=O)N(C)C)o2)on1 (centres undefined) | 125.1
65 | CCOCC1CN(S(C)(=O)=O)Cc2cnn(CC3CCOCC3)c21.O=C(O)C(F)(F)F (centres undefined) | -18.06
66 | CCN1C(=O)C2(CCOCC2)c2cc(NC(=O)c3cnoc3C)ccc21 | -1.334
67 | CC(C)NC(=O)c1nc(Cn2c(C(F)F)nc3ccccc32)no1 | 117.9
68 | O=C(NC1CCCN(CCc2ccccc2)C1)c1cnccn1 (centres undefined) | 115.1
69 | Cc1nc2c(c(N[C@H](C(N)=O)C(C)C)n1)Cc1ccccc1OC2 | 105
70 | CCN1CCN(C(=O)NC(C)c2noc(-c3ccccc3)n2)CC1 (centres undefined) | 0.3597
71 | Cc1nc(-c2ccccc2)sc1CSC(C)C(N)=O (centres undefined) | -3.877
72 | COCCOC(=O)N1CCn2nc(CN(C)Cc3nccs3)cc2C1 | 91.56
73 | CC(C)N1c2sc(-c3ccsc3)nc2CC1C(=O)NC1CCCC1 (centres undefined) | 65.31
74 | CC(Cn1cccn1)NC(=O)N1CCN(Cc2cccs2)CC1 (centres undefined) | 7.648
